Source: PubChem BioAssay AID560 (The Scripps Research Institute Molecular Screening Center, 2006)
Out of some 65,000 compounds screened, about 980 (1.5%) were called active.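 Rule for the calls: active = activation above the mean of all tested compounds plus 3 SD (cut at about 49% in these data); inactive = the rest.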 The list comes from a sample in which actives are over-represented; it also holds similar structures and randomly drawn compounds.

What follows are compounds tested against Nuclear receptor ROR-alpha (Homo sapiens) (UniProt P35398) (assay: RORA ligand-binding domain transcriptional activation – cell-based, luminescence, primary screen (AID 560;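 note: 0% = DMSO-treated RORA cells and 100% = added signal equal to DMSO minus mock-transfected cells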)). Conditions: CHO-K1 Gal4-RORA LBD luciferase reporter, at 10 µM, hits give high values, percent increase over mock-subtracted basal signal.
Chain of Nuclear receptor ROR-alpha (Homo sapiens) (P35398 whole entry, looked up, the tested form may be a part): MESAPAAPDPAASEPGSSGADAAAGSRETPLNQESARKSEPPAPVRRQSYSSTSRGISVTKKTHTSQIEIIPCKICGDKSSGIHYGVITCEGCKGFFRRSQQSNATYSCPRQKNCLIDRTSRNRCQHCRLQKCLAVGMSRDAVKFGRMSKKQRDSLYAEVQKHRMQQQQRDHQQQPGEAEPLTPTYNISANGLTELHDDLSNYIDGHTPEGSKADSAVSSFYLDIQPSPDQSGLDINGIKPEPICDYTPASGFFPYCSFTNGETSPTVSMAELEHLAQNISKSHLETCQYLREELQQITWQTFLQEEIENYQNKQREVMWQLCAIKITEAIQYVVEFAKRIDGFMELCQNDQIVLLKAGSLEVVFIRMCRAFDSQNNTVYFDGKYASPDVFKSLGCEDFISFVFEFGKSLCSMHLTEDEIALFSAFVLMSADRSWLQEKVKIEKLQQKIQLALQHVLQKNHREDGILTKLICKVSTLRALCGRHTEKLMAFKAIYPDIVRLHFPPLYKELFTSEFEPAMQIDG

Row | Structure (SMILES) | activation
1 | COc1ccc(O)c(C(=O)c2cnc3onc(C(C)C)c3c2)c1 | 12.5% (inactive)
2 | CCCn1c(=O)c(-c2ccccc2)c(O)c2ccccc21 | 5.6% (inactive)
3 | CCOC(=O)c1cc(NC(=O)c2cccnc2)cc(C(=O)OCC)c1 | -17.2% (inactive)
4 | Cc1c(NC(=O)c2coc(=O)c(Br)c2)c(=O)n(-c2ccccc2)n1C | -0.3% (inactive)
5 | CC1CCC(NC(=O)c2ccc(N3CCCC3=O)cc2)CC1 (stereo not given) | 61.7% (active)
6 | CN(C)c1ccc(CNC23CN4CN(CN(C4)C2)C3)cc1 | -19.1% (inactive)
7 | O=C(NCCCN1CCCCCC1)c1ccc(N2CCCC2=O)cc1 | -16.9% (inactive)
8 | Cc1cc(C(=O)OCC(=O)NCc2ccco2)c(C)n1-c1ccccc1 | 61.4% (active)
9 | C=C(C)CSc1nc(N)c2c3c(sc2n1)CCC3 | 56.2% (active)
10 | Cn1cccc1C(=O)Nc1nccs1 | 12.1% (inactive)
11 | Cc1noc(NS(=O)(=O)c2ccc(NC(=O)C34CCC(CC3)C4)cc2)c1C | 11.6% (inactive)
12 | c1ccc(Nc2nc(-c3ccncc3)cs2)nc1 | 50.9% (active)
13 | O=C(c1ccco1)N(Cc1nc2ccccc2c(=O)[nH]1)C1CCCC1 | -21.9% (inactive)
14 | C[N+]1(CCNC(=O)/C=N/O)CCCCC1 | -28.3% (inactive)
15 | CCn1c(CSc2ncccn2)nnc1SCC(=O)N1c2ccccc2CC1C (stereo not given) | -7.8% (inactive)
16 | O=C(CSc1nc2ccccc2[nH]1)c1cccs1 | 56.5% (active)
17 | COc1ccc(N2C(=O)C3CCCN3C2c2cccc(OC)c2)cc1 (stereo not given) | -2.9% (inactive)
18 | O=C(Nc1ccc(Oc2ccccc2)cc1)c1ccco1 | 22.9% (inactive)
19 | COCCCNC(=O)Cn1cc(C(=O)C2CC2)c2ccccc21 | 7.7% (inactive)
20 | O=C(Nc1cccc(Cl)c1)OCc1ccccn1 | 69.9% (active)

Row | Structure (SMILES) | activation
21 | CN(Cc1ccccc1)Cc1ccccc1F | 5.2% (inactive)
22 | Cc1cccc(-n2ncc3c(N4CCc5ccccc54)ncnc32)c1 | 2% (inactive)
23 | O=C(Cn1nnc(-c2ccccc2)n1)NCc1ccccc1 | -3.8% (inactive)
24 | O=C(Cc1nn[nH]n1)NCCC1=CCCCC1 | -13.7% (inactive)
25 | COC(=O)c1c(NC(=O)c2cccs2)sc2c1CCCC2 | 19.4% (inactive)
26 | O=C(NCCN1CCOCC1)[C@H](Cc1ccccc1)N1C(=O)c2ccccc2C1=O | 3.1% (inactive)
27 | O=C(C1CCC1)N1CCc2cc(S(=O)(=O)NCc3cccnc3)ccc21 | 16.4% (inactive)
28 | Nc1c(C(=O)NCc2ccccc2)nnn1Cc1cccc(Cl)c1 | 9.8% (inactive)
29 | COc1ccc(OC)c(N=Cc2c(O)[nH]c3ccccc23)c1 | -14.1% (inactive)
30 | O=C(O)C1OC(C(=O)O)C2C1C(F)(F)C2(F)F (stereo not given) | -1.8% (inactive)
31 | O=C(Nc1cccc(-c2nnc(-c3ccccc3)o2)c1)C1CCCO1 (stereo not given) | 61.1% (active)
32 | Cn1c(SCC(=O)OC2CCCCC2)nnc1-c1ccc(S(=O)(=O)N2CCCC2)cc1 | -7.4% (inactive)
33 | COC(=O)Cc1cc(=O)n(-c2nc3ccccc3s2)[nH]1 | -10.3% (inactive)
34 | Oc1ccc2nc(Cc3ccccc3)[nH]c2c1 | 2.5% (inactive)
35 | COc1ccc(C(=O)Nc2nncs2)c(OC)c1 | 62.9% (active)
36 | COC(=O)C(C)Sc1ccc2nnc(-c3cccc(F)c3)n2n1 (stereo not given) | -8% (inactive)
37 | CCCS(=O)(=O)N1CCN(C(=O)c2cccs2)CC1 | -4.5% (inactive)
38 | COc1ccc(C2C(C(=O)Nc3ccccc3OC)=C(C)Nc3nnnn32)c(OC)c1 (stereo not given) | 7.2% (inactive)
39 | Brc1ccc(Nc2c3c(nc4ncnn24)CCC3)cc1 | -16.4% (inactive)
40 | CC(=O)OC(C(=O)NC1CCCCC1)c1ccccc1 (stereo not given) | -15.4% (inactive)
